# PMC7862700, “An all-to-all approach to the identification of sequence-specific readers for epigenetic DNA modifications on cytosine”
# Columns and labels:
# Assay in all cases: DAPPL (digital affinity profiling via proximity ligation, sequencing); 10 mM Tris-HCl pH 7.5, 50 mM NaCl, 1 mM DTT, 4% glycerol, room temperature, 30 min; GST-TFs on glutathione beads, 16-mer random dsDNA library, 0.1% formaldehyde crosslink after washing; high values mean tight binding
# FLI1 = biological target: T1, FLI1 (Homo sapiens, UniProt Q01543 1-452); conditions: protein: recombinant; tags: N-terminal GST; dsDNA, one strand shown
# T1 sequence: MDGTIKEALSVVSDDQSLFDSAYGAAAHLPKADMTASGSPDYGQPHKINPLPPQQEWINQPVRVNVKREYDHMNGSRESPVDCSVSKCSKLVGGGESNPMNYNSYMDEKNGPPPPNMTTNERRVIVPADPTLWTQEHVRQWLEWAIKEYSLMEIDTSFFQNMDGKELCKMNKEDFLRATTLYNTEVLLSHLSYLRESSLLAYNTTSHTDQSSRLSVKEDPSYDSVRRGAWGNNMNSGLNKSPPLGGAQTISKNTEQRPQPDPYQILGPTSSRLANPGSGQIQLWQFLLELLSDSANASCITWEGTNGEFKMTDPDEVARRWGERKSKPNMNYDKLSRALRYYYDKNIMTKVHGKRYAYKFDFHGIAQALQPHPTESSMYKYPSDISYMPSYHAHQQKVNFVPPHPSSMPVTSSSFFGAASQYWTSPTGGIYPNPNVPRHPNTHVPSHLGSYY
# Procedure, shortened: (§1)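 Binding signal is defined as a hexamer's read frequency for one factor over its frequency for the tag-only sample. To obtain reads, GST-fused human transcription factors were expressed in yeast, captured on glutathione beads, barcoded with DNA and pooled with that sample. Pools met 200 nmole of a 16-mer random double-stranded DNA library in Tris/NaCl/DTT/glycerol buffer for 30 min at room temperature before washing, 0.1% formaldehyde crosslinking, proximity ligation (BsaI/T4 ligase, 1 h, 37 °C), PCR and Illumina NextSeq500 sequencing.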
# ELK1 = biological target: T2, ELK1 (Homo sapiens, UniProt P19419 1-428); conditions: protein: recombinant; tags: N-terminal GST; dsDNA, one strand shown
# T2 sequence: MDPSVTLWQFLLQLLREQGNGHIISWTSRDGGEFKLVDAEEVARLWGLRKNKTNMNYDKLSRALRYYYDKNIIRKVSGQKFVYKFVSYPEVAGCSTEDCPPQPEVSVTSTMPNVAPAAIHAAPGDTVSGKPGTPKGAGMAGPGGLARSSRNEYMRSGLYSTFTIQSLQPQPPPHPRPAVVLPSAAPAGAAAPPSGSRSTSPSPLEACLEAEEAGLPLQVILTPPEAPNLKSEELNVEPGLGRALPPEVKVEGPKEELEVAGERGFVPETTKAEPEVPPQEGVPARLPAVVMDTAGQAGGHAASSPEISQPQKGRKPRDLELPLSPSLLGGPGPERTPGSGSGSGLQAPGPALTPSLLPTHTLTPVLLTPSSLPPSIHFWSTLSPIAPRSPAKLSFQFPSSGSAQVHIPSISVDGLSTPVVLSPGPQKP
# Procedure, shortened: as §1
# GABPA = biological target: T3, GABPA (Homo sapiens, UniProt Q06546 1-454); conditions: protein: recombinant; tags: N-terminal GST; dsDNA, one strand shown
# T3 sequence: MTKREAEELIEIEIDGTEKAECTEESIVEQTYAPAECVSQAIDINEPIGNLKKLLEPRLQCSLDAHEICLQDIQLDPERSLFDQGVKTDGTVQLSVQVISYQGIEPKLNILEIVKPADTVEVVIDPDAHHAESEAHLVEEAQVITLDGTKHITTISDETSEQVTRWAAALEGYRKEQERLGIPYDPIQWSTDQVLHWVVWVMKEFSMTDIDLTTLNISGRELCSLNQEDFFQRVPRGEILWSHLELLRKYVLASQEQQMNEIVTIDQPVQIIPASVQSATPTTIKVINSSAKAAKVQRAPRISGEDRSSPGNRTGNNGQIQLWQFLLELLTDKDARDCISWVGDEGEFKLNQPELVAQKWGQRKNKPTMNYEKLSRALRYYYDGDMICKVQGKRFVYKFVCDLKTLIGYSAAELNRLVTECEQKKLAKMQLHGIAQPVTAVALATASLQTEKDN
# Procedure, shortened: as §1
# ERG = biological target: T4, ERG (Homo sapiens, UniProt P11308 1-479); conditions: protein: recombinant; tags: N-terminal GST; dsDNA, one strand shown
# T4 sequence: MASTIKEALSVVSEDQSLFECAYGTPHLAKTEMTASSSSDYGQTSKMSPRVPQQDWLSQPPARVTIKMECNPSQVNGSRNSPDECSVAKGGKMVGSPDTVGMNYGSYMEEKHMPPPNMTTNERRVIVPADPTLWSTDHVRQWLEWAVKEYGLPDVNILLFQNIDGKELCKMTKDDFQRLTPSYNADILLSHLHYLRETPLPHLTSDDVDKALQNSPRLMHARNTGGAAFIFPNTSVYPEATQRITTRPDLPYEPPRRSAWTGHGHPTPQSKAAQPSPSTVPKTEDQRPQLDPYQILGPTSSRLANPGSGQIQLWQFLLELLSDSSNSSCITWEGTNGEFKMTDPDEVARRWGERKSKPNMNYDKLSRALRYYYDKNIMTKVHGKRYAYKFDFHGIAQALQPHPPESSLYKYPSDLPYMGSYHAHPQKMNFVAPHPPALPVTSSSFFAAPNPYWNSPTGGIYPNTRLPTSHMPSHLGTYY
# Procedure, shortened: as §1
# ELF1 = ELF1 (Homo sapiens, UniProt P32519 1-619); conditions: protein: recombinant; tags: N-terminal GST; dsDNA, one strand shown
# Sequence of ELF1 (P32519 whole entry): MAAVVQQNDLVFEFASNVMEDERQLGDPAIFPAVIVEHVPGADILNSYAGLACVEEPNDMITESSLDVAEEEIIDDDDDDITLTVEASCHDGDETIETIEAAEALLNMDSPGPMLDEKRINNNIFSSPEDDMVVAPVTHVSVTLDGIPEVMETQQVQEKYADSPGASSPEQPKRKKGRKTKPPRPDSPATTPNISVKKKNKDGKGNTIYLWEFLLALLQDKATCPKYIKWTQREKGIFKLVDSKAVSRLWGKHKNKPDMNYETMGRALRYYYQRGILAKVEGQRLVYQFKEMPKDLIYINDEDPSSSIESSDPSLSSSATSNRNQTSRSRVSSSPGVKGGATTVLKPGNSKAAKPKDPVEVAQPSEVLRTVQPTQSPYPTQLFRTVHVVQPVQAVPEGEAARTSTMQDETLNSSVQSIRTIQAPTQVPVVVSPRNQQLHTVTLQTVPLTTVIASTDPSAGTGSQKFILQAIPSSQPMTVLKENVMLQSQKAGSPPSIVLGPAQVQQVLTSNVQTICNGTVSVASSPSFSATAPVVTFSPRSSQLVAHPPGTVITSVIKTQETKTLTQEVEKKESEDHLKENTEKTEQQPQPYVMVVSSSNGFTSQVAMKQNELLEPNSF
# Procedure, shortened: as §1
# EHF = biological target: T5, EHF (Homo sapiens, UniProt Q9NZC4 1-300); conditions: protein: recombinant; tags: N-terminal GST; dsDNA, one strand shown
# T5 sequence: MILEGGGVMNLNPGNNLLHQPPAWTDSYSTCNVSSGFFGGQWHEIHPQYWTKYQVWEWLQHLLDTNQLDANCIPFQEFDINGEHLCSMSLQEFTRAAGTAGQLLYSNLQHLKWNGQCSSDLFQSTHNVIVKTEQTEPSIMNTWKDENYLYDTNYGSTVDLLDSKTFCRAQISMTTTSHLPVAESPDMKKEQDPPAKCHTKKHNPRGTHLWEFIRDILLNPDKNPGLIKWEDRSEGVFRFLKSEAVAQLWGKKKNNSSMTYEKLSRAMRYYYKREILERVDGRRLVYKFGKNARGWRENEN
# Procedure, shortened: as §1
# SPI1 = SPI1 (Homo sapiens, UniProt P17947 1-270); conditions: protein: recombinant; tags: N-terminal GST; dsDNA, one strand shown
# Procedure, shortened: as §1
# SPIB = SPIB (Homo sapiens, UniProt Q01892 1-262); conditions: protein: recombinant; tags: N-terminal GST; dsDNA, one strand shown
# Sequence of SPIB (Q01892 whole entry): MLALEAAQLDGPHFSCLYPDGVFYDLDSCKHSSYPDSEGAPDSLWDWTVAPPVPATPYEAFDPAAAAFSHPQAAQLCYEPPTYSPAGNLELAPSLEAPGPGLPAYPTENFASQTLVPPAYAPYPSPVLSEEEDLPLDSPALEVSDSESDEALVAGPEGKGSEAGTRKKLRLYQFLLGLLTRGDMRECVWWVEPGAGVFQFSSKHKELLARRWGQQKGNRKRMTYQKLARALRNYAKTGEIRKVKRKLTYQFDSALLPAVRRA
# Procedure, shortened: as §1
# ELK3 = biological target: T6, ELK3 (Homo sapiens, UniProt P41970 1-407); conditions: protein: recombinant; tags: N-terminal GST; dsDNA, one strand shown
# T6 sequence: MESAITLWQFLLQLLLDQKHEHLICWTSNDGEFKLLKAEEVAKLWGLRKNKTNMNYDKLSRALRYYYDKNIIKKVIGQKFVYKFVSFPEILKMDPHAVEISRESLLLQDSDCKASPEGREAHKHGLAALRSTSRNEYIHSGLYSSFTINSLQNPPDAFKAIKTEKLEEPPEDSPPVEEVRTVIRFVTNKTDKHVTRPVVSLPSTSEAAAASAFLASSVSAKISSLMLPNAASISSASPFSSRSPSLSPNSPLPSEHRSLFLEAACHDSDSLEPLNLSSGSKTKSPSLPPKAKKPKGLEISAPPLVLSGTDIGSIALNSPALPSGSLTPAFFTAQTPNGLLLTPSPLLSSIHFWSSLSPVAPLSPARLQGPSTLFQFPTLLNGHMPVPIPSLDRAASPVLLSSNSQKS
# Procedure, shortened: as §1
# FEV = biological target: T7, FEV (Homo sapiens, UniProt Q99581 1-238); conditions: protein: recombinant; tags: N-terminal GST; dsDNA, one strand shown
# T7 sequence: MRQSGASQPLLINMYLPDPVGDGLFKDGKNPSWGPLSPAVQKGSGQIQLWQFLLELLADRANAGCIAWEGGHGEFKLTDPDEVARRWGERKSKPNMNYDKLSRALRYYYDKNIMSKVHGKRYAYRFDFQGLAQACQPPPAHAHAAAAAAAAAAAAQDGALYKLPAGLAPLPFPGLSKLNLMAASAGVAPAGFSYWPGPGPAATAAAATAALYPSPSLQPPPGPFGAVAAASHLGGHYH
# Procedure, shortened: as §1
# ETV5 = ETV5 (Homo sapiens, UniProt P41161 1-510); conditions: protein: recombinant; tags: N-terminal GST; dsDNA, one strand shown
# Sequence of ETV5 (P41161 whole entry): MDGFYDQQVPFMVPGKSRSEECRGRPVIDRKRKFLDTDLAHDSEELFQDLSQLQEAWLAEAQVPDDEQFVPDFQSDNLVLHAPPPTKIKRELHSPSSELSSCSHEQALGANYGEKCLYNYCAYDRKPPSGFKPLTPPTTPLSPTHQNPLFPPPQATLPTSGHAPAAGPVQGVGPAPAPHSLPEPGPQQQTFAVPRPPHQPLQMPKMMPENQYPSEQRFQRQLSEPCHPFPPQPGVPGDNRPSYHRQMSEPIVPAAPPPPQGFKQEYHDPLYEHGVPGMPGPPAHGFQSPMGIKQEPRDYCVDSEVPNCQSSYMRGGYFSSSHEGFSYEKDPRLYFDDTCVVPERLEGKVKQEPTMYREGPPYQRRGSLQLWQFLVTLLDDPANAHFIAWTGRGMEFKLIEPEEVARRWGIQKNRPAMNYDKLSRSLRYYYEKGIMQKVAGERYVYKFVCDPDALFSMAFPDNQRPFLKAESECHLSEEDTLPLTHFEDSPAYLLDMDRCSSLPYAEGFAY
# Procedure, shortened: as §1
# HSF1 = HSF1 (Homo sapiens, UniProt Q00613 1-529); conditions: protein: recombinant; tags: N-terminal GST; chain copies: 3; dsDNA, one strand shown
# Sequence of HSF1 (Q00613 whole entry): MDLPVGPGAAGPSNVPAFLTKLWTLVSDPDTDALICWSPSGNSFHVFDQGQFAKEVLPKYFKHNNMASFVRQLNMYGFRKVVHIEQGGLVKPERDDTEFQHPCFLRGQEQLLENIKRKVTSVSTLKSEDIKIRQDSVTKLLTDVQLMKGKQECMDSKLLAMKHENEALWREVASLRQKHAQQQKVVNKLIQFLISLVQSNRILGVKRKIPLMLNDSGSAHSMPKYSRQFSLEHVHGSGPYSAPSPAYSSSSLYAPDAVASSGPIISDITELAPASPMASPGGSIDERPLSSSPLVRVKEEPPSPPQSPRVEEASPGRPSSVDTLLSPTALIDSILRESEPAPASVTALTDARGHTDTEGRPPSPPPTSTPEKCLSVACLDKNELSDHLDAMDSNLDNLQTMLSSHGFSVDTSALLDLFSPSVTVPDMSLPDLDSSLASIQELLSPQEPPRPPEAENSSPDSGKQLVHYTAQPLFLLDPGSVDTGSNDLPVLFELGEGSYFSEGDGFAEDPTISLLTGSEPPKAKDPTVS
# Procedure, shortened: as §1
# SPIC = biological target: T8, SPIC (Homo sapiens, UniProt Q8N5J4 1-248); conditions: protein: recombinant; tags: N-terminal GST; dsDNA, one strand shown
# T8 sequence: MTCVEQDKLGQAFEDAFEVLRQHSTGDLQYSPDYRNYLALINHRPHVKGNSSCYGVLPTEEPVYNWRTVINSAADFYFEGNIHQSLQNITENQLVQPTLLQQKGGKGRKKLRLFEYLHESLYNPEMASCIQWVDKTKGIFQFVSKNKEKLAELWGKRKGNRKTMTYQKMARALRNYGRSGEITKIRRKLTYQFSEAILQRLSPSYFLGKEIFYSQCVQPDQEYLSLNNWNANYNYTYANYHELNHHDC
# Procedure, shortened: as §1
# ELF4 = ELF4 (Homo sapiens, UniProt Q99607 1-663); conditions: protein: recombinant; tags: N-terminal GST; dsDNA, one strand shown
# Sequence of ELF4 (Q99607 whole entry): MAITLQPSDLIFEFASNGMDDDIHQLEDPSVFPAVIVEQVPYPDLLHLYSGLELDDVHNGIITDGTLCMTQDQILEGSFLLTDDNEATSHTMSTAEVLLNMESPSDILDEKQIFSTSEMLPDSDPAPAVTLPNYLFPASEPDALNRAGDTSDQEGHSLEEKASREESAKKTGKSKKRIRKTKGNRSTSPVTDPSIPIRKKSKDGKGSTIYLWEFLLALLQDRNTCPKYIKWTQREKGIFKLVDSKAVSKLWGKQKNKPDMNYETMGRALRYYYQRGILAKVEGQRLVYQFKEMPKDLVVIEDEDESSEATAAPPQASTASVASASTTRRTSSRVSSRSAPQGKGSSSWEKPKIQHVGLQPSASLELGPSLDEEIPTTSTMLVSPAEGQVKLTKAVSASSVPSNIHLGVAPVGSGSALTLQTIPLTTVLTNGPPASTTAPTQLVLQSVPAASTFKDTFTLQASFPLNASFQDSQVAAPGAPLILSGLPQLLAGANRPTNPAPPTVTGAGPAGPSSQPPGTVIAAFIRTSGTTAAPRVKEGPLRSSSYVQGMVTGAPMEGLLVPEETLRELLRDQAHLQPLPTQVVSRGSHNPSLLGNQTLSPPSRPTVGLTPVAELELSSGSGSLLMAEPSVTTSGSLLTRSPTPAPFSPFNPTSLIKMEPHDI
# Procedure, shortened: as §1
# ELK4 = biological target: T9, ELK4 (Homo sapiens, UniProt P28324-2 1-405); conditions: protein: recombinant; tags: N-terminal GST; dsDNA, one strand shown
# T9 sequence: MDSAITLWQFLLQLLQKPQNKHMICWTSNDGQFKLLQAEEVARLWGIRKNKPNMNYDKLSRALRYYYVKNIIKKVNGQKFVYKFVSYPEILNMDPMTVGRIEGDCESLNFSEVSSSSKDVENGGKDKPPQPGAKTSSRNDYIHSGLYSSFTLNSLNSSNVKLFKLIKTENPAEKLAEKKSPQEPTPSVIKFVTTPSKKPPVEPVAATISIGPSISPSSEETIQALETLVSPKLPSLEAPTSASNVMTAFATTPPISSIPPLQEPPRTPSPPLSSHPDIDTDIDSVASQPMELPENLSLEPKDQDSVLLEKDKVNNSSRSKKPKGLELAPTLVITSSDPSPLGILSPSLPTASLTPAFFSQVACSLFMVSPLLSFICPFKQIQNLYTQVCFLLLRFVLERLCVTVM
# Procedure, shortened: as §1
# ETV2 = biological target: T10, ETV2 (Homo sapiens, UniProt O00321 1-342); conditions: protein: recombinant; tags: N-terminal GST; dsDNA, one strand shown
# T10 sequence: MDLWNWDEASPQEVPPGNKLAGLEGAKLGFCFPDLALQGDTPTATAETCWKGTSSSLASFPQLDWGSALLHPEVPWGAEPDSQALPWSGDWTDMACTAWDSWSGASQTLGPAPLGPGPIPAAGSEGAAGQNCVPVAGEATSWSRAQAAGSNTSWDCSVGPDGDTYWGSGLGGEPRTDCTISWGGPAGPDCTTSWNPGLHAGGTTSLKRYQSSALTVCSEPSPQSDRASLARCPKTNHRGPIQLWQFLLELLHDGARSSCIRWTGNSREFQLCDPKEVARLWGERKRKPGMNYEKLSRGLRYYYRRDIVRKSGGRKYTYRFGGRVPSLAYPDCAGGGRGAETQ
# Procedure, shortened: as §1
# ELF3 = biological target: T11, ELF3 (Homo sapiens, UniProt P78545 1-371); conditions: protein: recombinant; tags: N-terminal GST; dsDNA, one strand shown
# T11 sequence: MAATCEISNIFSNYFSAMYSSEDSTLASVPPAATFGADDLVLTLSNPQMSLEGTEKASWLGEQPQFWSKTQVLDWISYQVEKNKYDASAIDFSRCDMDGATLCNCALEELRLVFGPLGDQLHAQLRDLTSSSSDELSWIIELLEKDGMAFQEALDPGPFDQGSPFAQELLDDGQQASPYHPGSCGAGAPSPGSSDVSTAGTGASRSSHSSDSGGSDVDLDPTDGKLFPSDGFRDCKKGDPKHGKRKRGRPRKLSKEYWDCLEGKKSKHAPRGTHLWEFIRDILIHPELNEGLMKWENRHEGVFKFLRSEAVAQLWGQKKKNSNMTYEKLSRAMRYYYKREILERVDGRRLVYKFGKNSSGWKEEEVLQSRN
# Procedure, shortened: as §1
# CRX = CRX (Homo sapiens, UniProt O43186 1-299); conditions: protein: recombinant; tags: N-terminal GST; dsDNA, one strand shown
# Sequence of CRX (O43186 whole entry): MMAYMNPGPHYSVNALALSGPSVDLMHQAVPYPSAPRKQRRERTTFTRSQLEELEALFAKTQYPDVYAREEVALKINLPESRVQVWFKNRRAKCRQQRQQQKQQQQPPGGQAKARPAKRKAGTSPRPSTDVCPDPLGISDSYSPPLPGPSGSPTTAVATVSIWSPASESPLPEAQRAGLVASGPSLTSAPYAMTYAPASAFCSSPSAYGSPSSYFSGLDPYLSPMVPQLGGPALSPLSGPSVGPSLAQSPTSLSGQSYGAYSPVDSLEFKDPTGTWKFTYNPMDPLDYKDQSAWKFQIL
# Procedure, shortened: as §1
# ETV1 = ETV1 (Homo sapiens, UniProt P50549 1-477); conditions: protein: recombinant; tags: N-terminal GST; dsDNA, one strand shown
# Sequence of ETV1 (P50549 whole entry): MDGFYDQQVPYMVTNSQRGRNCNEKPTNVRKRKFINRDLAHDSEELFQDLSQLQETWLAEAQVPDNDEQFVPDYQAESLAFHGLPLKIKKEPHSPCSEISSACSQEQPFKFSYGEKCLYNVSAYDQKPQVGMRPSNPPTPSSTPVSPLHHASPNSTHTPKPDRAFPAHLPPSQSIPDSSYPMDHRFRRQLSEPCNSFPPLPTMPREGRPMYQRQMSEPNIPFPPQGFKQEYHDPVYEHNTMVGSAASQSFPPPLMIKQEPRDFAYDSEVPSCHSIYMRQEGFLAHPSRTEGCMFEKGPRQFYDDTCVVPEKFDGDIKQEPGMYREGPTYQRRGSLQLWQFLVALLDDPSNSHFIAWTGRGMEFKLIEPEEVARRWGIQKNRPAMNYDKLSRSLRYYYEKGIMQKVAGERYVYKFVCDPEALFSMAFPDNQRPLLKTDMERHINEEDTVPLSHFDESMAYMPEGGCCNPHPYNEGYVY
# Procedure, shortened: as §1
sequence,measurement,setting,value
TATCAC,binding signal,FLI1,"1.33 fold enrichment (6-mer frequency, TF over GST control)"
same,binding signal,ELK1,"1.25 fold enrichment (6-mer frequency, TF over GST control)"
same,binding signal,GABPA,"1.04 fold enrichment (6-mer frequency, TF over GST control)"
same,binding signal,ERG,"1.17 fold enrichment (6-mer frequency, TF over GST control)"
same,binding signal,ELF1,"1.3 fold enrichment (6-mer frequency, TF over GST control)"
same,binding signal,EHF,"1.19 fold enrichment (6-mer frequency, TF over GST control)"
same,binding signal,SPI1,"1.28 fold enrichment (6-mer frequency, TF over GST control)"
same,binding signal,SPIB,"1.22 fold enrichment (6-mer frequency, TF over GST control)"
same,binding signal,ELK3,"1.23 fold enrichment (6-mer frequency, TF over GST control)"
same,binding signal,FEV,"1.21 fold enrichment (6-mer frequency, TF over GST control)"
same,binding signal,ETV5,"1.24 fold enrichment (6-mer frequency, TF over GST control)"
same,binding signal,HSF1,"1.14 fold enrichment (6-mer frequency, TF over GST control)"
same,binding signal,SPIC,"1.17 fold enrichment (6-mer frequency, TF over GST control)"
same,binding signal,ELF4,"1.24 fold enrichment (6-mer frequency, TF over GST control)"
same,binding signal,ELK4,"1.18 fold enrichment (6-mer frequency, TF over GST control)"
same,binding signal,ETV2,"1.34 fold enrichment (6-mer frequency, TF over GST control)"
same,binding signal,ELF3,"1.25 fold enrichment (6-mer frequency, TF over GST control)"
same,binding signal,CRX,"1.35 fold enrichment (6-mer frequency, TF over GST control)"
same,binding signal,ETV1,"1.17 fold enrichment (6-mer frequency, TF over GST control)"
